Results as given in PubChem BioAssay (Tox21).
Results filed as inconclusive are left out. The source made the active and inactive calls. Unless noted, the call rests on the fitted dose curve.

Columns and labels:
[1] = qHTS assay to identify small molecule antagonists of the sonic hedgehog signaling (Shh) pathway (AID 1259369); further: nearly all actives have a fitted effect of over 45% in size
Procedure, shortened: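 Antagonist mode: compound added to 3T3 Gli1-Luc cells followed by conditioned-medium stimulation, 24 h at 37 C, 5% CO2. Inhibition taken as loss of Gli1-driven luciferase luminescence.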

[2] = molecular target: Estrogen receptor beta (Homo sapiens) (UniProt Q92731); assay: qHTS assay to identify small molecule agonists of the estrogen receptor beta (ER-beta) signaling pathway (AID 1259377; active means well fitted activation curve with a large enough effect in the signal ratio in the repeat runs, not every such curve was filed as active; the % refers to the signal ratio)
Chain of Estrogen receptor beta (Homo sapiens) (Q92731 whole entry, looked up): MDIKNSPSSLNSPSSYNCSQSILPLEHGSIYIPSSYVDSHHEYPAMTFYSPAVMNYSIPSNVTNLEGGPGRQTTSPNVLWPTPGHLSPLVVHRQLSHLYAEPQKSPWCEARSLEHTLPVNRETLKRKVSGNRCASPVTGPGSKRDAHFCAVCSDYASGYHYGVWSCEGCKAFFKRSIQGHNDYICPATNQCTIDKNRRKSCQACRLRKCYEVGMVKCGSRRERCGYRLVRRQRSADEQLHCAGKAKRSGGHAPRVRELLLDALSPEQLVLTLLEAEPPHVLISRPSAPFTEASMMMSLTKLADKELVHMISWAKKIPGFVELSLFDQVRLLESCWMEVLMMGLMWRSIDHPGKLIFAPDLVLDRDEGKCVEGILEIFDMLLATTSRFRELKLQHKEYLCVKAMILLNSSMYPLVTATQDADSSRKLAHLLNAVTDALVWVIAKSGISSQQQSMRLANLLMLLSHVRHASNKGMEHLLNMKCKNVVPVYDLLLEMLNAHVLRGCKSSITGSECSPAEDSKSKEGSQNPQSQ
Procedure, shortened: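 Ratiometric beta-lactamase FRET read-out came after 2 h substrate loading at room temperature. It followed 16 h compound treatment at 37C of GripTite HEK293T cells carrying a UAS-bla reporter, plated in 2% charcoal-stripped FBS medium.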

[3] = molecular target: Estrogen receptor beta (Homo sapiens) (UniProt Q92731); assay: qHTS assay to identify small molecule antagonists of the estrogen receptor beta (ER-beta) signaling pathway (AID 1259378; active means well fitted inhibition curve with a large enough effect in the signal ratio in the repeat runs, not every such curve was filed as active; the % refers to the signal ratio)
Procedure, shortened: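 Antagonist mode: compounds added to beta-lactamase reporter HEK293T ER-beta-UAS cells stimulated with E2 (1nM final), 16 hr at 37C. LiveBLAzer B/G FRET substrate, 2 hours room temperature, fluorescence read-out.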

[4] = qHTS assay to identify small molecule agonists of the androgen receptor (AR) signaling pathway in the presence of an antagonist - cell viability counter screen (AID 1259379; active means well fitted curve in the direction sought with a large enough effect in the repeat runs; an effect the other way counts as inactive or inconclusive;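 further: MDA-kb2 human breast cancer cells carrying an MMTV luciferase reporter; series mostly up to about 92 µM; nearly all actives have a fitted effect of over 25% in size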)
Procedure, shortened: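 Cytotoxicity counter-screen run in the same wells as the nilutamide-challenged (3.0 µM final) AR agonist assay in MDA-kb2 cells. Compounds tested at 15 concentrations for 16 h, 37 °C without CO2; CellTiter-Fluor fluorescence read.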

[5] = qHTS assay to identify small molecule agonists of the estrogen receptor beta (ER-beta) signaling pathway - cell viability counter screen (AID 1259380; active means well fitted curve in the direction sought with a large enough effect in the repeat runs; an effect the other way counts as inactive or inconclusive; further: nearly all actives have a fitted effect of over 30% in size)
Procedure, shortened: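 Cell viability counter screen: CellTiter-Glo luminescence (30 min, room temperature) measured in the same wells as the beta-lactamase readout, after 16 hr compound exposure at 37C of ER-beta-bla HEK293T cells in 2% charcoal-stripped FBS medium.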

[6] = qHTS assay to identify small molecule antagonists of the estrogen receptor beta (ER-beta) signaling pathway - cell viability counter screen (AID 1259382; active means well fitted curve in the direction sought with a large enough effect in the repeat runs; an effect the other way counts as inactive or inconclusive;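 further: HEK293T cells carrying ER-beta-UAS-bla reporter stimulated with estradiol; series mostly up to about 92 µM; nearly all actives have a fitted effect of over 55% in size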)
Procedure, shortened: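 Cytotoxicity was measured in the same wells by CellTiter-Glo luminescence after 30 min at room temperature. Cells were ER-beta-bla HEK293T in charcoal-stripped serum, given compound together with 1 nM E2 and incubated 16 h at 37C.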

[7] = molecular target: Estrogen receptor (Homo sapiens) (UniProt P03372); assay: qHTS assay to identify small molecule agonists of the estrogen receptor alpha (ER-alpha) signaling pathway in the presence of an antagonist (AID 1259383); further: top concentration of the series differs between compounds; nearly all actives have a fitted effect of over 15% in size
Chain of Estrogen receptor (Homo sapiens) (P03372 whole entry, looked up): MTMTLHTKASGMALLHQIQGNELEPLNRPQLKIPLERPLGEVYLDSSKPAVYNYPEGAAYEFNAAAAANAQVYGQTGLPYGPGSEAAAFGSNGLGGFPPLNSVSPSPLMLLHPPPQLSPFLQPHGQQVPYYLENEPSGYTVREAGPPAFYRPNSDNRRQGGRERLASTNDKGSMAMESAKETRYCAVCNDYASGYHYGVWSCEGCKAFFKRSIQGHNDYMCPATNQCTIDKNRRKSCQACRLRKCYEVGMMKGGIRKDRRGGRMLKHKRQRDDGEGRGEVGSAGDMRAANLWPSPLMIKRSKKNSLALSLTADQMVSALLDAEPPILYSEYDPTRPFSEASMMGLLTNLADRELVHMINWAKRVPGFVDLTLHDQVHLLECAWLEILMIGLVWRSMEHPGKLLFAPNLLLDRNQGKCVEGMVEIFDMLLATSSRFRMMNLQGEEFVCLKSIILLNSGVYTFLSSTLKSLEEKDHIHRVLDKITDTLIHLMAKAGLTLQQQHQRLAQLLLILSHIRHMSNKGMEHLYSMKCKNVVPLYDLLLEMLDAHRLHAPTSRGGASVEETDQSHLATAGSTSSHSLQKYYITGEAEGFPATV
Procedure, shortened: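 Agonist-mode confirmation run in the presence of 10.0nM (final) ICI-182,780 antagonist. The reporter was ERE-driven luciferase in VM7Luc4E2 cells, grown in charcoal-stripped serum. Cells were exposed to 15-concentration compound series for 22hr, then ONE-Glo luminescence was read.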

[8] = qHTS assay to identify small molecule agonists or antagonists of the thyroid stimulating hormone receptor (TSHR) signaling pathway - wild type cell line counter screen (AID 1259384)
Procedure, shortened: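 Counter screen in untransfected Hek293: compounds (15-point titration, triplicate) plus phosphodiesterase inhibitor Ro20-1724 added after 18 h plating; 30 min RT. Intracellular cAMP via competitive d2/cryptate immunoassay, 1 h incubation.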

[9] = molecular target: Thyrotropin receptor (Homo sapiens) (UniProt P16473); assay: qHTS assay to identify small molecule antagonists of the thyroid stimulating hormone receptor (TSHR) signaling pathway (AID 1259385); further: nearly all actives have a fitted effect of over 20% in size
Chain of Thyrotropin receptor (Homo sapiens) (P16473 whole entry, looked up): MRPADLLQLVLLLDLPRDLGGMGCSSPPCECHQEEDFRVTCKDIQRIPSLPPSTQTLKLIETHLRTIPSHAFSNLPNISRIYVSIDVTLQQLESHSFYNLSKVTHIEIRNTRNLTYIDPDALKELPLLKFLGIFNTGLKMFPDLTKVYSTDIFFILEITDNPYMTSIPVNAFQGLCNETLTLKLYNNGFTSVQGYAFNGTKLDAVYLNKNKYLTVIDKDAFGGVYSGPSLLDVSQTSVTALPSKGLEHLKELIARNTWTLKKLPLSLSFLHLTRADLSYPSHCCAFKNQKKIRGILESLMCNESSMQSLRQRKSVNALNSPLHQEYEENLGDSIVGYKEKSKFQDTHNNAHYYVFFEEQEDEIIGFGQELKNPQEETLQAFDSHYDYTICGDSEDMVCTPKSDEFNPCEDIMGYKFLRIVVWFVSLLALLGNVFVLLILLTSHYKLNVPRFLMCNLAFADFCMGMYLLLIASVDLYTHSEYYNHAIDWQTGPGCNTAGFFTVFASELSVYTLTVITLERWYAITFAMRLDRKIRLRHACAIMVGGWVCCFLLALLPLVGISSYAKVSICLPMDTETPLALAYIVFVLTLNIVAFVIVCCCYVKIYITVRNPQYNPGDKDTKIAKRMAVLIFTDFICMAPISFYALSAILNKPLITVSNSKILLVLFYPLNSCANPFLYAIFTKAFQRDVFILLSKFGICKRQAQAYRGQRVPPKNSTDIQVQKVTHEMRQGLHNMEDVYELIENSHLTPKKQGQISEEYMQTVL
Procedure, shortened: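 Antagonist mode: compound-treated TSHR-expressing HEK293 cells were stimulated with 1.5 ng/mL TSH (final) in presence of Ro20-1724 for 30 min at RT. HTRF cAMP detection after 1 h; each compound tested at 15 concentrations, triplicate.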

[10] = molecular target: Progesterone receptor (Homo sapiens) (UniProt P06401); assay: qHTS assay to identify small molecule agonists of the progesterone receptor (PR) signaling pathway (AID 1346784); further: nearly all actives have a fitted effect of over 30% in size
Chain of Progesterone receptor (Homo sapiens) (P06401 whole entry, looked up): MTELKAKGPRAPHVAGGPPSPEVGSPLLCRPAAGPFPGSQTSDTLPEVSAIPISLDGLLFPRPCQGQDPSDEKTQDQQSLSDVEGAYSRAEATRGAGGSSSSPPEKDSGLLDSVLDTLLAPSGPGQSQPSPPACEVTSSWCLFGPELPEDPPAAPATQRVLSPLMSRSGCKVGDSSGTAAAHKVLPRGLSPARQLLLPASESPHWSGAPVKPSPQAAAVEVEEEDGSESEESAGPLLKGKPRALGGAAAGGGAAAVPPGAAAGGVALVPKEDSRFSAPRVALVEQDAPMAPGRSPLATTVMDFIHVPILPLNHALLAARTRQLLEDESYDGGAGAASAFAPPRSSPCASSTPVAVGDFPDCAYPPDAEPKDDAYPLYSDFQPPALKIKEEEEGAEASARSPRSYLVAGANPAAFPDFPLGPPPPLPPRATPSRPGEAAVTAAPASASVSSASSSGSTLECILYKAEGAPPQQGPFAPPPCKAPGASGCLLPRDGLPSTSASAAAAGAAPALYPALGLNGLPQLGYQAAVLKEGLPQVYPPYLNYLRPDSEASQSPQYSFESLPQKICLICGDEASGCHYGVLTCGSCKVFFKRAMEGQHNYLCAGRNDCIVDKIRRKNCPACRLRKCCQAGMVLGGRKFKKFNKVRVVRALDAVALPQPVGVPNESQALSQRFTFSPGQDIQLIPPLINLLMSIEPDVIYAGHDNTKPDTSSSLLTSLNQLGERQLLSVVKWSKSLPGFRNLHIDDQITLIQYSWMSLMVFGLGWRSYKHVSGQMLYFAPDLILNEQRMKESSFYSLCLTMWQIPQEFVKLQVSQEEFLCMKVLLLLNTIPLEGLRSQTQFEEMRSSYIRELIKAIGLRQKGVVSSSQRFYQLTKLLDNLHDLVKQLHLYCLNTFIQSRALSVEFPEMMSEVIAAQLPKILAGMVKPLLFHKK
Procedure, shortened: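 Agonist qHTS: compounds pinned onto 3,000 PR-UAS-bla HEK 293T cells per well in charcoal-stripped serum medium, 16hr at 37C, then beta-lactamase activity measured by LiveBLAzer FRET fluorescence after 2 hours at room temperature.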

[11] = qHTS assay to identify small molecule antagonists of the progesterone receptor (PR) signaling pathway - cell viability counter screen (AID 1346798; active means well fitted curve in the direction sought with a large enough effect in the repeat runs; an effect the other way counts as inactive or inconclusive; further: series mostly up to about 92 µM; nearly all actives have a fitted effect of over 50% in size)
Procedure, shortened: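 Cytotoxicity read as CellTiter-Glo luminescence (30 min, room temperature) in the same wells as the beta-lactamase readout. HEK293T PR-UAS-bla cells in charcoal-stripped 2% FBS received compound and R5020, then 16 h at 37C, 5% CO2.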

[12] = qHTS assay to identify small molecule agonists of the progesterone receptor (PR) signaling pathway - cell viability counter screen (AID 1346799); further: nearly all actives have a fitted effect of over 45% in size
Procedure, shortened: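 Cytotoxicity measured by CellTiter-Glo luminescence (30 min, RT) in the same wells as the PR beta-lactamase agonist read. Those HEK293T cells had 16 h compound treatment at 37 C in 2% charcoal-stripped FBS medium.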

[13] = qHTS assay to identify small molecule antagonists of the TGF-beta/Smad signaling pathway - cell viability counter screen (AID 1346824; active means well fitted curve in the direction sought with a large enough effect in the repeat runs; an effect the other way counts as inactive or inconclusive; further: nearly all actives have a fitted effect of over 50% in size)
Procedure, shortened: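 Cytotoxicity counter-screen run in the same wells as the beta-lactamase Smad reporter read: CellTiter-Glo luminescence after 30 min at room temperature. HEK 293T SBE-bla cells had 5 hr compound exposure at 37 C with TGF-beta1 (0.25 ng/mL stock).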

[14] = qHTS assay to identify small molecule agonists of the TGF-beta/Smad signaling pathway - cell viability counter screen (AID 1346829; active means well fitted curve in the direction sought with a large enough effect in the repeat runs; an effect the other way counts as inactive or inconclusive; further: top concentration of the series differs between compounds; nearly all actives have a fitted effect of over 45% in size)
Procedure, shortened: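 Same-well cytotoxicity: CellTiter-Glo added after the 2 hr room-temperature beta-lactamase substrate step, luminescence measured 30 min later; cells had 5 hr of compound at 37 C.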

[15] = qHTS assay to identify small molecule agonists of the TGF-beta/Smad signaling pathway (AID 1346859; active means well fitted activation curve with a large enough effect in the signal ratio in the repeat runs, not every such curve was filed as active; the % refers to the signal ratio; further: series mostly up to about 77 µM)
Procedure, shortened: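 Fluorescence (ex 405 nm; em 460 and 530 nm) was read 2 h after LiveBLAzer FRET substrate at RT. The preceding compound treatment of overnight-plated SBE-bla HEK293T cells lasted 5 h at 37 C.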

[16] = molecular target: Thyrotropin-releasing hormone receptor (Homo sapiens) (UniProt P34981); assay: qHTS assay to identify small molecule antagonists of the thyrotropin-releasing hormone receptor (TRHR) signaling pathway (AID 1346877; active means well fitted inhibition curve with a large enough effect in the repeat runs, not every such curve was filed as active; further: series mostly up to about 51 µM)
Chain of Thyrotropin-releasing hormone receptor (Homo sapiens) (P34981 whole entry, looked up): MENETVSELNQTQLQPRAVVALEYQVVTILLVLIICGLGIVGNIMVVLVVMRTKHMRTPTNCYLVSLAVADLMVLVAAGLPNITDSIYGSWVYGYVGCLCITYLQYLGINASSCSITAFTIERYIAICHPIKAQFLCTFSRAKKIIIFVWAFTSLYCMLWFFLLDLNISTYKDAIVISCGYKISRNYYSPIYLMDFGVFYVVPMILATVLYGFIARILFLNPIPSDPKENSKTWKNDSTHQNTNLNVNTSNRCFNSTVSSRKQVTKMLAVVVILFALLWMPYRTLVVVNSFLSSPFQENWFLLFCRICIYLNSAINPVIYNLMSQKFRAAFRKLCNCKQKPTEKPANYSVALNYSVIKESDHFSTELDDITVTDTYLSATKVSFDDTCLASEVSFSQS
Procedure, shortened: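 Antagonist mode: after a 5 min room-temperature compound exposure, cells were stimulated with 1 nM (final) TRH. Dye-loaded TRHR-HEK293 cells were used, and calcium-dependent fluorescence was followed for 3 min, with 15-point titrations run in triplicate.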

[17] = molecular target: Thyrotropin-releasing hormone receptor (Homo sapiens) (UniProt P34981); assay: qHTS assay to identify small molecule agonists of the thyrotropin-releasing hormone receptor (TRHR) signaling pathway (AID 1346891); further: series mostly up to about 58 µM
Procedure, shortened: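 Agonist-mode intracellular calcium readout: kinetic fluorescence over 3 min at 1 s intervals after compound addition to TRHR-HEK293 cells (18 h seeded, 2 h dye-loaded at 37 C). Fifteen concentrations, triplicates.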

[18] = molecular target: Androgen receptor (Homo sapiens) (UniProt P10275); assay: qHTS assay to identify small molecule agonists of the androgen receptor (AR) signaling pathway in the presence of an antagonist (AID 1259381); further: nearly all actives have a fitted effect of over 15% in size
Chain of Androgen receptor (Homo sapiens) (P10275 whole entry, looked up): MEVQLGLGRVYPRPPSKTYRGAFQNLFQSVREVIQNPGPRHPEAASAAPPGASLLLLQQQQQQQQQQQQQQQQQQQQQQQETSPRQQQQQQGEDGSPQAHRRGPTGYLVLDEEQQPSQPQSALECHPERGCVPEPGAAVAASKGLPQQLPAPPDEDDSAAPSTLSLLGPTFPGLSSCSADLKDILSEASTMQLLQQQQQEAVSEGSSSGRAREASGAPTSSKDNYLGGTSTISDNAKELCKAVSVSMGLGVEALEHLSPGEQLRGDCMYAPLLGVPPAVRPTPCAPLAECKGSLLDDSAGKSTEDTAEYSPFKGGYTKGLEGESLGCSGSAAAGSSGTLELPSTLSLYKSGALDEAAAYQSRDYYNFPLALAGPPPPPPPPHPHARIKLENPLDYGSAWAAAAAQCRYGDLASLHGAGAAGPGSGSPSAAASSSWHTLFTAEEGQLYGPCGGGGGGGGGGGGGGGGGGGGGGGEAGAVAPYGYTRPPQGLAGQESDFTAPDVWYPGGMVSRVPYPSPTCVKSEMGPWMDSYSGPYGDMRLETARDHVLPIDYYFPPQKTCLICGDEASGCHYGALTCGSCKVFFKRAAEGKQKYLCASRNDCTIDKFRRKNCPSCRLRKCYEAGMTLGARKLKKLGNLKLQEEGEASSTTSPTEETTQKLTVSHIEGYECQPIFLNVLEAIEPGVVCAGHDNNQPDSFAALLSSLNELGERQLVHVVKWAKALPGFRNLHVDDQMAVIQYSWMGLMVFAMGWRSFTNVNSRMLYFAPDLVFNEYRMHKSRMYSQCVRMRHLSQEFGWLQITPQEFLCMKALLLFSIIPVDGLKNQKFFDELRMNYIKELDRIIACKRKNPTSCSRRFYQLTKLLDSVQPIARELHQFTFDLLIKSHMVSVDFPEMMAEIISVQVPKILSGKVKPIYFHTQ
Procedure, shortened: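 Agonist-mode confirmation run against 3.0 uM final nilutamide: compounds titrated at 15 concentrations onto MDA-kb2 MMTV-luciferase reporter cells. Luminescence measured with ONE-Glo following 16 hr incubation, 37C, 0% CO2.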

[19] = qHTS assay to identify small molecule agonists of the estrogen receptor alpha (ER-alpha) signaling pathway in the presence of an antagonist - cell viability counter screen (AID 1259386; active means well fitted curve in the direction sought with a large enough effect in the repeat runs; an effect the other way counts as inactive or inconclusive; further: series mostly up to about 92 µM; nearly all actives have a fitted effect of over 30% in size)
Procedure, shortened: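 Compounds tested at 15 concentrations for 22 h at 37C alongside 10.0nM (final) ICI-182,780 antagonist, in VM7Luc4E2 cells grown in phenol red-free, charcoal-stripped medium. Viability read by CellTiter-Fluor fluorescence after 1 h reagent incubation.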

[20] = molecular target: Progesterone receptor (Homo sapiens) (UniProt P06401); assay: qHTS assay to identify small molecule antagonists of the progesterone receptor (PR) signaling pathway (AID 1346795; active means well fitted inhibition curve with a large enough effect in the signal ratio in the repeat runs, not every such curve was filed as active; the % refers to the signal ratio)
Procedure, shortened: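 Antagonist mode with agonist R5020 at 1 nM final and 16 hr incubation at 37C. Reporter was beta-lactamase driven by UAS in HEK293T (PR-UAS-bla), 2% charcoal-stripped serum; signal from LiveBLAzer FRET substrate, 2 hr at room temperature.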

Measured: Potency

O=P(O)(Oc1ccccc1)Oc1ccccc1
not listed: [18] | [19] | [20]
inactive: all other assays above

Clc1ccccc1N1CCNCC1
not listed: [5] | [6] | [12]
inactive: all other assays above

N#CCNCC#N
not listed: [18] | [19]
inactive: all other assays above

CCC1(c2ccccc2)C(=O)N=C(O)NC1=O (stereo not given)
not listed: [11] | [12] | [18] | [20]
inactive: all other assays above

ClC(Cl)(Cl)C(Cl)(Cl)Cl
not listed: [8] | [9] | [11] | [16] | [17] | [18]
inactive: all other assays above

O=C1CN=C(c2ccccc2)c2cc([N+](=O)[O-])ccc2N1
not listed: [6] | [18] | [20]
inactive: all other assays above

CC(=O)CC(c1ccc(Cl)cc1)c1c(O)c2ccccc2oc1=O (stereo not given)
not listed: [8] | [9] | [18]
inactive: all other assays above

CCC(Cl)[N+](=O)[O-] (stereo not given)
not listed: [18]
inactive: all other assays above
